Experiments:
[1] = target: T1, Casein kinase II (Homo sapiens) (UniProt P67870+P68400+P19784); conditions: at 1 µM
[2] = target: T1, Casein kinase II (Homo sapiens); conditions: at 10 µM
[3] = target: Casein kinase II subunit alpha' (Homo sapiens) (UniProt P19784); conditions: at 1 µM
[4] = target: Casein kinase II subunit alpha' (Homo sapiens) (UniProt P19784); conditions: at 10 µM
[5] = target: Dual specificity protein kinase CLK2 (Homo sapiens) (UniProt P49760); conditions: at 1 µM
[6] = target: Dual specificity protein kinase CLK2 (Homo sapiens) (UniProt P49760); conditions: at 10 µM
[7] = target: Dual specificity protein kinase CLK3 (Homo sapiens) (UniProt P49761); conditions: at 1 µM
[8] = target: Dual specificity protein kinase CLK3 (Homo sapiens) (UniProt P49761); conditions: at 10 µM
[9] = target: Tyrosine-protein kinase CSK (Homo sapiens) (UniProt P41240); conditions: at 1 µM
[10] = target: Tyrosine-protein kinase CSK (Homo sapiens) (UniProt P41240); conditions: at 10 µM
[11] = target: Calcium/calmodulin-dependent protein kinase type 1 (Homo sapiens) (UniProt Q14012); conditions: at 1 µM
[12] = target: Calcium/calmodulin-dependent protein kinase type 1 (Homo sapiens) (UniProt Q14012); conditions: at 10 µM
[13] = target: Calcium/calmodulin-dependent protein kinase type II subunit beta (Homo sapiens) (UniProt Q13554); conditions: at 1 µM
[14] = target: Calcium/calmodulin-dependent protein kinase type II subunit beta (Homo sapiens) (UniProt Q13554); conditions: at 10 µM
[15] = target: Calcium/calmodulin-dependent protein kinase type II subunit gamma (Homo sapiens) (UniProt Q13555); conditions: at 1 µM
[16] = target: Calcium/calmodulin-dependent protein kinase type II subunit gamma (Homo sapiens) (UniProt Q13555); conditions: at 10 µM
[17] = target: Calcium/calmodulin-dependent protein kinase type II subunit delta (Homo sapiens) (UniProt Q13557); conditions: at 1 µM
[18] = target: Calcium/calmodulin-dependent protein kinase type II subunit delta (Homo sapiens) (UniProt Q13557); conditions: at 10 µM
[19] = target: T2, Calcium/calmodulin-dependent protein kinase type IV (Homo sapiens) (UniProt Q16566); conditions: at 1 µM
T2 sequence (whole entry): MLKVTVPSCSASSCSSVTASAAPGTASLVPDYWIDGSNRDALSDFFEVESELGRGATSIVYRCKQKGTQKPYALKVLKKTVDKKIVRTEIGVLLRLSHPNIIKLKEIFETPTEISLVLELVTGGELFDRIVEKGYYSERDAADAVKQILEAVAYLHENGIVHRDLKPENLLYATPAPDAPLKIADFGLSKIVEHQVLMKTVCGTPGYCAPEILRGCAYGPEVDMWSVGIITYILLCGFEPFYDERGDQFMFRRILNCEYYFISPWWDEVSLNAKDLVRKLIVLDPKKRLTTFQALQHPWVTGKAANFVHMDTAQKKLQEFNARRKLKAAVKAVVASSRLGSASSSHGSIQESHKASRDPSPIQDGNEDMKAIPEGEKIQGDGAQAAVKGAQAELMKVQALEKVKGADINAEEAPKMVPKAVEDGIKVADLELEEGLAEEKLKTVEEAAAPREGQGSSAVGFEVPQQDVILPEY

[20] = target: T2, Calcium/calmodulin-dependent protein kinase type IV (Homo sapiens); conditions: at 10 µM

Chain of Calcium/calmodulin-dependent protein kinase type II subunit delta (Homo sapiens) (Q13557 whole entry): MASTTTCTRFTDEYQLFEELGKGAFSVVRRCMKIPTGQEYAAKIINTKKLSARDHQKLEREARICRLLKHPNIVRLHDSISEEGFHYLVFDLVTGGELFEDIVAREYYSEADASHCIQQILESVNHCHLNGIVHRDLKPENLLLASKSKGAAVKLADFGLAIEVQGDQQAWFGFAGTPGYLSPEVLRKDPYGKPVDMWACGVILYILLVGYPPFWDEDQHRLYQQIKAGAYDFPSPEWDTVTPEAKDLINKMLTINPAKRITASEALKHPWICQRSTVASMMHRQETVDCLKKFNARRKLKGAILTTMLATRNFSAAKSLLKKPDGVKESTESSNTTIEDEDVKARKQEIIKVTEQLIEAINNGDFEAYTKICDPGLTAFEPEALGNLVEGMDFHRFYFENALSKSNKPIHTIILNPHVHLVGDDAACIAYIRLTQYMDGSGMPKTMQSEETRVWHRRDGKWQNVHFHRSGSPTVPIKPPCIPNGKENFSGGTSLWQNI
Chain of Tyrosine-protein kinase CSK (Homo sapiens) (P41240 2-450 limits assumed): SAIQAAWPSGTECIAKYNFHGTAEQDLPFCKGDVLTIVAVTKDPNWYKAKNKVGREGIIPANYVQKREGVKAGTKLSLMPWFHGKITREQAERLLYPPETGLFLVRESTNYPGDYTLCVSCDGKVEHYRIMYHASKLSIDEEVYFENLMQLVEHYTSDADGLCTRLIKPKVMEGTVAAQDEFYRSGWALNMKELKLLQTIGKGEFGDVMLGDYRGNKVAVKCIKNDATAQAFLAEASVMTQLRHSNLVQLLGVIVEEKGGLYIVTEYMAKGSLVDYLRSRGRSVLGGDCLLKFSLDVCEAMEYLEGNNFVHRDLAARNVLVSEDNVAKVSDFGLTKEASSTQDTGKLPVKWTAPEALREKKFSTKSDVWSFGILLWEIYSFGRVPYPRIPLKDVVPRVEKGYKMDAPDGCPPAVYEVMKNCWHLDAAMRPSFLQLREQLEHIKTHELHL
Chain of Dual specificity protein kinase CLK3 (Homo sapiens) (P49761 whole entry, looked up): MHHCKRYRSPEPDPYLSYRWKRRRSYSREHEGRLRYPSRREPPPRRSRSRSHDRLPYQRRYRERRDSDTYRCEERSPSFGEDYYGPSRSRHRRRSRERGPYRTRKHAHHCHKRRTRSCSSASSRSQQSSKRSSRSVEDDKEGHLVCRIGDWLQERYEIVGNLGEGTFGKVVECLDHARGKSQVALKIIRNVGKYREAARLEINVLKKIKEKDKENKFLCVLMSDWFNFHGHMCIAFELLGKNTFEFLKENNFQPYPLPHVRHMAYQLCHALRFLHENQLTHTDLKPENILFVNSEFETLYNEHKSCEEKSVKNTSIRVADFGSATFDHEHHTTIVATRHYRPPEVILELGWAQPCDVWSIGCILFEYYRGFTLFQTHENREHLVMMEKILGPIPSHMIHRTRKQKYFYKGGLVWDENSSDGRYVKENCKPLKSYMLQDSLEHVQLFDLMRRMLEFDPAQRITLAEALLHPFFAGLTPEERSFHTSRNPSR
Chain of Calcium/calmodulin-dependent protein kinase type II subunit beta (Homo sapiens) (Q13554 whole entry): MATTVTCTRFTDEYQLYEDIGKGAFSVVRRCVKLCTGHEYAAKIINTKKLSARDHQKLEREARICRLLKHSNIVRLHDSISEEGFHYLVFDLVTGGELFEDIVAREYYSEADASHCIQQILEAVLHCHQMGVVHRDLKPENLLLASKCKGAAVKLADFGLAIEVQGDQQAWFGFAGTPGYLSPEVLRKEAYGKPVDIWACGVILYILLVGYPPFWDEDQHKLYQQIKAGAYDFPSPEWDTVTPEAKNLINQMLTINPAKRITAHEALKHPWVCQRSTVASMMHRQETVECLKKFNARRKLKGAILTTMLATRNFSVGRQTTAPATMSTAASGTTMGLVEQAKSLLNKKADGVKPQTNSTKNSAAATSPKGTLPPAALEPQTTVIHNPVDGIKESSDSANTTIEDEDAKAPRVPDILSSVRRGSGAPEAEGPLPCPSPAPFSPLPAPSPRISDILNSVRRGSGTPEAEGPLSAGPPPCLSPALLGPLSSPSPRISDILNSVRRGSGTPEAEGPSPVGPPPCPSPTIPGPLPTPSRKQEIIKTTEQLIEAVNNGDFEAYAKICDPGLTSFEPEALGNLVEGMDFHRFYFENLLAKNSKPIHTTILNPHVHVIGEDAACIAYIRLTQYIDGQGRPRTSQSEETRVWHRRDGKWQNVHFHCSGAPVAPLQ
Chain of Dual specificity protein kinase CLK2 (Homo sapiens) (P49760 whole entry, looked up): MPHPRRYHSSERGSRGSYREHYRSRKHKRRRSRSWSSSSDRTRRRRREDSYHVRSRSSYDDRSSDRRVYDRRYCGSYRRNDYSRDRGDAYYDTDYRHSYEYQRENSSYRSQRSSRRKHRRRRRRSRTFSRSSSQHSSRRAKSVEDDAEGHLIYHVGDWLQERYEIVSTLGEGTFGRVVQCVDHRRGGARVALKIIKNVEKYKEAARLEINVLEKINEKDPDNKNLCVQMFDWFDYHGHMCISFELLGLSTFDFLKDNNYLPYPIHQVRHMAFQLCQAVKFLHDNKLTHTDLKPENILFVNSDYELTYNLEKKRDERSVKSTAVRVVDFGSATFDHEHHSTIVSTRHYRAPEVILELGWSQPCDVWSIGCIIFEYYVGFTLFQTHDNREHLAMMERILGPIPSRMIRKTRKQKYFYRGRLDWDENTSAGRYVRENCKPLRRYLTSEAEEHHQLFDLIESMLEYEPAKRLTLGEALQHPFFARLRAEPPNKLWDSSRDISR
Chain of Calcium/calmodulin-dependent protein kinase type II subunit gamma (Homo sapiens) (Q13555 whole entry): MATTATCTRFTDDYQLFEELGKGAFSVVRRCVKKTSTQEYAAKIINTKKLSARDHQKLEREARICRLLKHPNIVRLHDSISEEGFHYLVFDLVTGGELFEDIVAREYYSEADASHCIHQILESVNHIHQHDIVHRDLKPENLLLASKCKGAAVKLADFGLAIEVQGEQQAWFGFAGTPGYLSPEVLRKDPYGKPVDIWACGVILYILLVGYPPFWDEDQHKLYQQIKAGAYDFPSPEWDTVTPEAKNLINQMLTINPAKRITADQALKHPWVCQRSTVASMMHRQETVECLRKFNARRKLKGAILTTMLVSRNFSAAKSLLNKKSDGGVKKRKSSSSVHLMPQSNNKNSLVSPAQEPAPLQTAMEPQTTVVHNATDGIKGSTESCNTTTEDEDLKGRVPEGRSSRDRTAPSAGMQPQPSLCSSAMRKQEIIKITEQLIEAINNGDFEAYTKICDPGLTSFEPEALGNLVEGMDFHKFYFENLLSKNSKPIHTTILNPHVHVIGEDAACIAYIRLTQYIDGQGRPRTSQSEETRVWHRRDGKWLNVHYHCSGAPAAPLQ
Chain of Casein kinase II subunit alpha' (Homo sapiens) (P19784 whole entry, looked up): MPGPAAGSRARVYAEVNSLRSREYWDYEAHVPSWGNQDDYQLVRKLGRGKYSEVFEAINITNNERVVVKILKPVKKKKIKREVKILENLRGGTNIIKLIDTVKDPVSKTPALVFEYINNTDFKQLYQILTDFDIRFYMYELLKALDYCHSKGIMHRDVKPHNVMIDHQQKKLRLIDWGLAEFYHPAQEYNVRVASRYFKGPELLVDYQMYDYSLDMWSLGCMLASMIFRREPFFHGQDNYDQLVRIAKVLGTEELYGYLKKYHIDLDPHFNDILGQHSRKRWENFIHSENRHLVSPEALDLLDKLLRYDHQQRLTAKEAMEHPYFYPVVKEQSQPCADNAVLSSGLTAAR
T1 sequence (P19784 whole entry, looked up): as above
T1 sequence (P67870 whole entry, looked up): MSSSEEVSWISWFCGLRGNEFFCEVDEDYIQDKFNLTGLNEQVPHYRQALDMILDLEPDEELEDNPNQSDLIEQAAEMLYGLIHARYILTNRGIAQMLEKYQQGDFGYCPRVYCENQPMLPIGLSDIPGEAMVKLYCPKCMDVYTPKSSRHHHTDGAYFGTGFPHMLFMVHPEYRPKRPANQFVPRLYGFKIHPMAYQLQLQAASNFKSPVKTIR
T1 sequence (P68400 whole entry, looked up): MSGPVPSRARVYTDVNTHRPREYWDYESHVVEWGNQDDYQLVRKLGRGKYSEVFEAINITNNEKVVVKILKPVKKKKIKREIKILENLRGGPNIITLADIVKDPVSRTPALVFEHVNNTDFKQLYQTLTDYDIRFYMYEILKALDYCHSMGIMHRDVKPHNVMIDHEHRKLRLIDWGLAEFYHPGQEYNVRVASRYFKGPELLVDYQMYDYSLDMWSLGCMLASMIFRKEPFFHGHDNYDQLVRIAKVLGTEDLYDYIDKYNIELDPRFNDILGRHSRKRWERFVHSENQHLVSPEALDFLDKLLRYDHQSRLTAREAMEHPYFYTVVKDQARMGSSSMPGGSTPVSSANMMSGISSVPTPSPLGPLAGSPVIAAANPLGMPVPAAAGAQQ
Chain of Calcium/calmodulin-dependent protein kinase type 1 (Homo sapiens) (Q14012 whole entry, looked up): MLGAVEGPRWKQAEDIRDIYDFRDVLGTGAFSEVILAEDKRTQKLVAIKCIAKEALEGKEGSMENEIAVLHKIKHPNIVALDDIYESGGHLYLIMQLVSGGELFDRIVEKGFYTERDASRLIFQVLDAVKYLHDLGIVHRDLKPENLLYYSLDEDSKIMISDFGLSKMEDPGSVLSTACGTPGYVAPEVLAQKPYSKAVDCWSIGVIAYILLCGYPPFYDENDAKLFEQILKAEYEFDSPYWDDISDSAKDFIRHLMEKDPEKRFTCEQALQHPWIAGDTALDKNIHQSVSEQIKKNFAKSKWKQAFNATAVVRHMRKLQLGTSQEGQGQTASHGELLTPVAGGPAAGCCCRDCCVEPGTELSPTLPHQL

Structure (SMILES) | residual activity [1] [%] | residual activity [2] [%] | residual activity [3] [%] | residual activity [4] [%] | residual activity [5] [%] | residual activity [6] [%] | residual activity [7] [%] | residual activity [8] [%] | residual activity [9] [%] | residual activity [10] [%] | residual activity [11] [%] | residual activity [12] [%] | residual activity [13] [%] | residual activity [14] [%] | residual activity [15] [%] | residual activity [16] [%] | residual activity [17] [%] | residual activity [18] [%] | residual activity [19] [%] | residual activity [20] [%]
CNc1cc2c(Nc3cccc(Br)c3)ncnc2cn1 | 90 | 89 | 118 | 96 | 113 | 98 | 95 | 33 | 109 | 92 | 95 | 65 | 87 | 51 | 93 | 32 | 85 | 42 | 110 | 56
CC[n+]1c(/C=C/N(C)c2ccccc2)n(-c2ccccc2)c2ccc(-c3nc4ccccc4s3)cc21 | 109 | 105 | 134 | 90 | 109 | 108 | 91 | 58 | 103 | 95 | 107 | 26 | 93 | 38 | 113 | 99 | 109 | 78 | 124 | 95
CN(C)CCCn1cc(C2=C(c3c[nH]c4ccccc34)C(=O)NC2=O)c2ccccc21 | 107 | 101 | – | 104 | 14 | 2 | 66 | 21 | 122 | 100 | 89 | 49 | 63 | 18 | 28 | 6 | 16 | 5 | 88 | 45
Cc1cc2ncc(-c3ccccc3)nc2cc1C | – | – | – | – | – | 98 | 98 | 96 | – | – | – | 89 | 101 | 92 | – | 94 | – | 81 | 108 | 100
N#C/C(=C(\N)Sc1ccc(N)cc1)c1ccccc1C(F)(F)F | 96 | 99 | 108 | 104 | 97 | 94 | 95 | 92 | 106 | 87 | 83 | 95 | 79 | 86 | 90 | 86 | 62 | 47 | 107 | 83
Oc1c2ccccc2c2c3c(cccc13)N=N2 | 60 | 19 | 59 | 18 | 36 | 21 | 72 | 34 | 105 | 93 | 77 | 32 | – | – | 37 | 8 | 43 | 8 | 73 | 24
COc1cc2ncc(-c3ccccc3)nc2cc1OC | – | – | – | – | – | – | 92 | 81 | – | 94 | – | – | 100 | 82 | – | 78 | – | 80 | – | 60
N#CC(C#N)=C(N)/C(C#N)=C/c1ccc(O)cc1 | 91 | 85 | 120 | 86 | – | – | 87 | 126 | – | – | – | – | 96 | 90 | 116 | 95 | – | – | – | –
COc1cc2ncnc(Nc3ccc(O)c(Br)c3)c2cc1OC | 58 | 44 | 97 | 38 | 80 | 30 | 82 | 118 | 90 | 76 | 104 | 61 | 73 | 62 | 68 | 18 | 79 | 28 | 122 | 67
Ic1cccc(CSc2nnc(-c3ccncc3)o2)c1 | 87 | 87 | 101 | 97 | 12 | 13 | 65 | 45 | 104 | 94 | 97 | 79 | 75 | 55 | 85 | 74 | 73 | 65 | 106 | 100
O=c1c2ccccc2[nH]c(=S)n1CCN1CCC(=C(c2ccc(F)cc2)c2ccc(F)cc2)CC1 | 89 | 116 | 125 | 93 | 115 | 94 | 90 | 64 | 120 | 98 | 110 | 113 | 102 | 79 | 115 | 100 | 105 | 91 | 108 | 95
CC(=O)c1ccc(N2CCOCC2)cc1O | 81 | 108 | – | 93 | – | 101 | – | 91 | – | – | 108 | 83 | 89 | 92 | 103 | 96 | 102 | 86 | 97 | 98
COc1cc2ncnc(Nc3ccc(Oc4ccccc4)cc3)c2cc1OC | 93 | 100 | 114 | 108 | 108 | 106 | 82 | 99 | 12 | 3 | 102 | 76 | 88 | 84 | 102 | 102 | 105 | 111 | 103 | 104
O=C1Nc2ccccc2/C1=C1/Nc2ccccc2/C1=N\OCCC(O)CO (stereo not given) | 73 | 22 | 46 | 3 | 2 | 4 | 58 | 25 | – | – | 64 | 15 | 27 | 4 | 6 | 0 | 6 | 1 | 15 | 9
Nc1nc(Nc2ccc(S(N)(=O)=O)cc2)nn1C(=S)Nc1c(F)cccc1F | 100 | 85 | 95 | 62 | -2 | 2 | -4 | -5 | – | 99 | 66 | 17 | 5 | -1 | 2 | 0 | 0 | 0 | – | –
